# In all, about 1,400 compounds went through this assay and about 560 (40%) were called active. The set was probably picked from earlier hits. This is one part of the list. A number with no mark means an inactive call.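 How the source made its calls: active means mean inhibition over duplicate tests at 10 µM above 50%; inactive means the rest.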
# Assay: ASC/caspase-1 reporter retest in S. cerevisiae at one dose, specificity check for NALP1 project (AID 488857)
# Conditions: S. cerevisiae ASC/Caspase-1, beta-galactosidase luminescence, 24 h; at 10 µM; active compounds read high
row,Compound,inhibition
1,CC(NC(=O)Nn1cnnc1)(C(F)(F)F)C(F)(F)F,26.3%
2,Cc1cccc(N=C2NC(=O)/C(=C\c3cccs3)S2)c1,62.8% (active)
3,CCOC(=O)C(C(=O)OCC)C(C(=O)OCC)N1CCOCC1 (stereo unspecified),53.2% (active)
4,CCc1cccc(C)c1NC(=S)NCCc1c(C)[nH]c2ccc(C)cc12,44.8%
5,Cc1ccc(/C=N/Nc2ccnc3cc(Cl)ccc23)c(C)c1,55% (active)
6,CC1(C)CC(=O)c2c(-c3cccs3)n[nH]c2C1,44.1%
7,CN(C)CCCN(C(=O)c1ccc2c(c1)CCCC2)c1nc2ccc(F)cc2s1,61.3% (active)
8,COC(=O)c1ccc(C(=O)OC)c(NC(=O)COC(=O)C2CCCCC2)c1,35.8%
9,CCCn1nc(NC(=O)c2ccccn2)c2cc3cc(C)ccc3nc21,16.4%
10,Cc1ccc(Nc2cc(C)nc(NCc3ccccc3)n2)cc1,61.2% (active)
11,CCCc1cc(C(=O)Nc2c(C)n(C)n(-c3ccccc3)c2=O)no1,16.9%
12,Cc1cc(N2CCOCC2)n2ncc(-c3ccccc3)c2n1,71.5% (active)
13,Clc1ccc(C2=NNC(=NCc3ccc4c(c3)OCO4)SC2)cc1,33.4%
14,Cc1onc(-c2ccccc2Cl)c1C(=O)N1C=CC(C(F)(F)F)=NCC1,77.5% (active)
15,C#C[C@]1(O)CC[C@H]2[C@@H]3CCc4cc(O)ccc4[C@H]3CC[C@@]21C,79.5% (active)
16,N#CC1=C(N)Oc2n[nH]c(-c3cccs3)c2C1C1CCCCC1 (stereo unspecified),46.4%
17,CS(=O)(=O)N(Cc1ccccc1)c1ccc(C(=O)Nc2ccc3c(c2)OCO3)cc1,36%
18,O=C(NCCN1C(=O)S/C(=C\c2cccnc2)C1=O)c1cccc(OC(F)F)c1,45.1%
19,CC1=CC2=NC(=O)/C(=C\c3cccn3CCOc3cccc(C)c3)C(=N)N2O1,85.1% (active)
20,CSC1=N/C(=C\c2cccnc2)C(=O)N1c1ccccc1,37.9%
21,NC(C(=O)O)C1CC(Cl)=NO1 (stereo unspecified),59.1% (active)
22,CCC(C)NCCOc1cccc(Br)c1 (stereo unspecified),39.6%
23,Cc1nc2cc(-c3ccc(Cl)cc3)nn2c(C)c1CCC(=O)NC(C)c1ccc2c(c1)OCCO2 (stereo unspecified),49%
24,CCOC(=O)c1c(C)n(C)c2cc(-c3ccc(C)cc3)c(O)cc12,41.5%
25,S=c1[nH]nc(-c2ccco2)n1/N=C/c1cccc(Cl)c1Cl,65.7% (active)
26,O=C(NC(Nc1nc2ccc([N+](=O)[O-])cc2s1)(C(F)(F)F)C(F)(F)F)c1ccccc1Cl,100% (active)

row,Compound,inhibition
1,Cc1cc(C)c(S(=O)(=O)N(CC(=O)O)CC(=O)O)c(C)c1,46%
2,CCC1(CC)Cc2ccccc2C(Nc2c(C)n(C)n(-c3ccccc3)c2=O)=N1,18.9%
3,CC(NCCC(c1ccccc1)c1ccccc1)c1ccccc1 (stereo unspecified),50.4% (active)
4,CN(C)c1ccc(/C=C/c2ccc3ccccc3[n+]2C)cc1,96.8% (active)
5,N/C(Cc1ccc(Cl)cc1Cl)=N\OC(=O)c1cccs1,53.2% (active)
6,CCOc1c(Cl)cc(CNCC(C)C)cc1OC,50% (active)
7,CC1CCCC/C1=N\Nc1ccc(S(N)(=O)=O)cc1[N+](=O)[O-] (stereo unspecified),25.7%
8,CCOC(=O)c1c(NC2OC(=O)c3c2ccc(OC)c3OC)sc(C(=O)OC(C)(C)C)c1C (stereo unspecified),65.2% (active)
9,Cc1ccc(C(=O)c2c(NC(=O)c3ccncc3)sc3c2CCCC3)cc1,58.1% (active)
10,Oc1c(I)cc(Cl)c2cccnc12,97.2% (active)
11,Clc1ccc(SCCCCN2CCOCC2)cc1,36.5%
12,CCOC(=O)C1=C(O)c2ccccc2C(=O)/C1=C\c1ccc(C)cc1,24.1%
13,CCCc1nc2ccc(NC(=O)c3ccco3)cc2c(=O)n1Cc1ccccc1Cl,40.2%
14,COc1cc(/C=N/n2cnnc2)ccc1OCc1ccc(C)cc1,48.5%
15,O=C(CCC1CCCCC1)N1CCN(Cc2ccc3c(c2)OCO3)CC1,67% (active)
16,COc1ccccc1CN(Cc1nc2ccccc2c(=O)[nH]1)C(=O)Nc1ccccc1,46.4%
17,CN(C)C(CNC(=O)CCCOc1ccccc1)c1ccco1 (stereo unspecified),39.1%
18,O=C(N/N=C/c1ccncc1)c1cc2ccccc2o1,41.4%
19,CCn1c(SCC(=O)Nc2oc(-c3ccccc3)c(-c3ccccc3)c2C#N)nnc1-c1cc(OC)cc(OC)c1,25.9%
20,O=C(c1ccc(COc2ccccc2Br)cc1)N1CCCCC1,52.2% (active)
21,CC(C)Oc1ccc(Cc2cnc(N)nc2N)cc1,48%
22,CCCCNC1CCS(=O)(=O)C1 (stereo unspecified),37.9%
23,O=S(=O)(c1ccc(Br)cc1)N1CCCN(Cc2cccc(F)c2)CC1,61.5% (active)
24,Cc1ccc(OCCCCN2CCCCC2)c(Br)c1,62.1% (active)
25,CC(C)CC(=O)/C(=C\c1ccc(Cl)cc1Cl)n1cncn1,101% (active)
26,CC1(O)N(Cc2ccccc2)C(=O)OC12CCCCC2 (stereo unspecified),45.9%

row,Compound,inhibition
1,CC(C)CN=Cc1c(O)c([N+](=O)[O-])cc2oc3c(c12)CCCC3,28.2%
2,NCCS,58.8% (active)
3,C1CCC(C(CC2CCCCN2)C2CCCCC2)CC1 (stereo unspecified),39.9%
4,CC(C)N(C)CCOC(=O)c1ccccc1Br,28.4%
5,N#CCc1c(C#N)c(N)nc(N2CCN(Cc3ccc4c(c3)OCO4)CC2)c1C#N,37.5%
6,CC1CCN(C(=O)/C=C/c2ccc(C(C)(C)C)cc2)CC1,63.4% (active)
7,Nc1ccc2c(c1)C/C(=C/c1ccco1)C2=O,21.8%
8,COC(=O)c1ccc(NC(=O)C(=O)N2CCCC2)cc1,52.5% (active)
9,O=C(N/N=C/c1cc2c3c(c1O)CCCN3CCC2)c1ccccc1O,34.8%
10,CC(C)c1ccc(-c2c(C#N)c(N)nc3c2CCCCC3)cc1,23.8%
11,Cc1cccc(C)c1C(OCCN(C)C)C1CCCCC1 (stereo unspecified),35.5%
12,COC(=O)c1c(NC(=O)C2CCCO2)sc2c1CCC2 (stereo unspecified),58% (active)
13,CCN1/C(=C\c2ccc3ccccc3[n+]2CC)Sc2cc(C)ccc21,100% (active)
14,COc1ccnc(N2CCN(c3ccccc3)CC2)c1C#N,56.4% (active)
15,Cc1cc(C)c([C@@H]2C[C@H]3CN(C4CCCC4)C(=O)[C@]34CCCN24)c(-n2cccn2)c1,36.2%
16,Cc1ccc(CSCCNC(=O)CSCc2ccc([N+](=O)[O-])cc2)cc1,68.6% (active)
17,O=C(CN1C(=O)C2C3C=CC(C3)C2C1=O)NCCc1ccccc1 (stereo unspecified),23.8%
18,CCCc1[nH]nc2c1C(c1ccoc1)C(C#N)=C(N)O2 (stereo unspecified),43.1%
19,CCCCn1cnc2c1c(=O)[nH]c(=O)n2CCCC,7.55%
20,CCOc1ccc(N=c2oc3cc(O)ccc3cc2C(=O)NCC2CCCO2)cc1 (stereo unspecified),33%
21,Cc1ccc(NCC(=O)Nc2c(C)n(C)n(-c3ccccc3)c2=O)cc1S(=O)(=O)N(C)C,10.7%
22,C/C(=N/NC(=O)c1nnn(-c2nonc2N)c1COc1ccccc1)c1ccc(O)cc1,27.6%
23,COc1ccc(C)cc1NC(=O)c1ccc(OC(F)F)cc1,66.2% (active)
24,CCOC(=O)c1c(-c2ccccc2)nc2ccccn12,99.1% (active)
25,O=S(=O)(N1CCCCC1)N1CCN(c2ccc(F)cc2)CC1,45.9%
26,CCN(CC)S(=O)(=O)c1cccc(C(=O)Oc2cccc(NC(=O)c3cccs3)c2)c1,35.9%

row,Compound,inhibition
1,O=[N+]([O-])c1ccc2cn(-c3ccccc3)nc2c1,41.1%
2,CCc1cccc2c(C(=O)COC(=O)c3ccccc3)c[nH]c12,43.6%
3,O=C(NCc1cccnc1)C1CCN(S(=O)(=O)c2cccnc2)CC1,42.8%
4,Cc1ccc2nc(-c3ccc(NC(=O)CN(c4ccccc4C)S(C)(=O)=O)cc3)sc2c1,44.1%
5,O=C(c1cccc([N+](=O)[O-])c1)n1nc(-c2ccccc2)nc1NCc1ccccc1,49.2%
6,CCSc1nnc(-c2ccncc2)n1Cc1ccccc1,23.7%
7,COc1ccc(N(C)C2=NS(=O)(=O)c3ccccc32)cc1,29.7%
8,O=c1[nH][nH]c(-c2ccccc2O)c1C(C[N+](=O)[O-])c1ccc(Cl)cc1Cl (stereo unspecified),42.1%
9,CCOC(=O)c1c(C)n(C)c2ccc(OC)c(NC(=O)CN3CCN(C4CCCCC4)CC3)c12,21.6%
10,C=C(C)C(=O)Nc1nnc(-c2cccs2)s1,36.6%
11,CCOc1ccccc1N/C=C(\C#N)c1nc2ccccc2n1C,26.1%
12,Cc1cc(C(=O)COC(=O)c2ccc[nH]c2=O)c(C)n1-c1ccccc1,57.5% (active)
13,CCC(C)c1ccc(OCCn2ccnc2)cc1 (stereo unspecified),73.5% (active)
14,O=C(Nc1nc(-c2ccco2)c(-c2ccco2)s1)C1CCC1,45.5%
15,CC(NC(=O)c1ccc(F)cc1)C(=O)NC1=NCCS1 (stereo unspecified),38.4%
16,CC(C)NC(=O)/C(C#N)=C/c1cccc(NC(=O)c2ccccc2Cl)c1,63.5% (active)
17,CS/C(=N\S(=O)(=O)c1cccs1)Nc1ccc(Br)cc1F,68.3% (active)
18,COc1ccc(NC(=O)c2ccc(C)cc2)c(OC)c1,36.7%
19,Cc1cccc(NC(=O)c2ccc(C3SCC(=O)N3CCc3ccccc3)cc2)c1C (stereo unspecified),60.8% (active)
20,OC(COCc1ccc2c(c1)OCO2)CN1CCN(Cc2ccccc2)CC1 (stereo unspecified),35.2%
21,Nc1nc(-c2ccc(Oc3ccccc3)cc2)cs1,99.7% (active)
22,Cc1ccc(/C(N)=N/OC(=O)c2ccc3c(c2)OCO3)cc1,86.8% (active)
23,COc1ccc(N(CCC#N)S(=O)(=O)c2ccc(Cl)cc2)cc1,26.1%

# — PubChem BioAssay AID488857 (Sanford-Burnham Center for Chemical Genomics, 2010)
